# Data from publication PMC8384837, “Expanding the binding specificity for RNA recognition by a PUF domain”.
# What was measured:
# Assay in all cases: yeast three-hybrid, YBZ-1, SC-Leu-His + 0.5 mM 3-AT, 4 days
# Details in all cases: tags: N-Gal4 AD-HA kept; label: inside an RPR1-promoter hybrid RNA with tandem MS2 sites; ssRNA
# PUM1 PUF domain R5-EHR = PUM1 PUF domain R5-EHR (Homo sapiens, UniProt Q14671 828-1176, C1007E;R1008H;Q1011R)
# Outline: (§1)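 The interaction score is the log change in variant frequency from input to selection. Scores were computed in log2 with a pseudocount of 1 for absent variants, using Illumina sequencing of PCR-amplified repeat regions. The input came from four days on SC-Leu and the selection from four days on SC-Leu-His + 0.5 mM 3-AT. The cells were strain YBZ-1 (LexA–MS2 coat fusion, HIS3 reporter) co-expressing Pumilio-1 PUF domain libraries and matching RNA elements from a centromeric plasmid.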
# PUM1 PUF domain R4-ALS = PUM1 PUF domain R4-ALS (Homo sapiens, UniProt Q14671 828-1176, N971A;H972L;Q975S)
# Outline: as §1
# PUM1 PUF domain R3-CPT = PUM1 PUF domain R3-CPT (Homo sapiens, UniProt Q14671 828-1176, R936P;Q939T)
# Outline: as §1
# PUM1 PUF domain R6-SWR = biological target: T1, PUM1 PUF domain R6-SWR (Homo sapiens, UniProt Q14671 828-1176, N1043S;Y1044W;Q1047R)
# T1 sequence: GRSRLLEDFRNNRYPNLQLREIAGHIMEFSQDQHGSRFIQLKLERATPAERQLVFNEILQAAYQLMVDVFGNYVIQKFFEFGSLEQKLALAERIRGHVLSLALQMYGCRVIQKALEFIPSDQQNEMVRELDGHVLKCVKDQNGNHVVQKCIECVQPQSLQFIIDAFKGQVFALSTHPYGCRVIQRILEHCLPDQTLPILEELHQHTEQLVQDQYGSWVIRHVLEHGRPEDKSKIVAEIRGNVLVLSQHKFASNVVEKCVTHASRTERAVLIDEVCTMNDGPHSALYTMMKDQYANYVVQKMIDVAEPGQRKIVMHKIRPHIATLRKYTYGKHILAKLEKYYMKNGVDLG
# Outline: as §1
# PUM1 PUF domain R1-KKV = PUM1 PUF domain R1-KKV (Homo sapiens, UniProt Q14671 828-1176, S863K;R864K;Q867V)
# Outline: as §1
# PUM1 PUF domain R5-VHM = PUM1 PUF domain R5-VHM (Homo sapiens, UniProt Q14671 828-1176, C1007V;R1008H;Q1011M)
# Outline: as §1
# PUM1 PUF domain R5-WHA = PUM1 PUF domain R5-WHA (Homo sapiens, UniProt Q14671 828-1176, C1007W;R1008H;Q1011A)
# Outline: as §1
# PUM1 PUF domain R3-LRT = PUM1 PUF domain R3-LRT (Homo sapiens, UniProt Q14671 828-1176, C935L;Q939T)
# Outline: as §1
# PUM1 PUF domain R3-YRC = PUM1 PUF domain R3-YRC (Homo sapiens, UniProt Q14671 828-1176, C935Y;Q939C)
# Outline: as §1
# PUM1 PUF domain R3-GFP = PUM1 PUF domain R3-GFP (Homo sapiens, UniProt Q14671 828-1176, C935G;R936F;Q939P)
# Outline: as §1
# PUM1 PUF domain R8-RYA = PUM1 PUF domain R8-RYA (Homo sapiens, UniProt Q14671 828-1176, N1122R;Q1126A)
# Outline: as §1
# PUM1 PUF domain R7-LHG = PUM1 PUF domain R7-LHG (Homo sapiens, UniProt Q14671 828-1176, S1079L;N1080H;E1083G)
# Outline: as §1
# PUM1 PUF domain R4-ANY = PUM1 PUF domain R4-ANY (Homo sapiens, UniProt Q14671 828-1176, N971A;H972N;Q975Y)
# Outline: as §1
# PUM1 PUF domain R4-CPT = PUM1 PUF domain R4-CPT (Homo sapiens, UniProt Q14671 828-1176, N971C;H972P;Q975T)
# Outline: as §1
# PUM1 PUF domain R1-GVK = PUM1 PUF domain R1-GVK (Homo sapiens, UniProt Q14671 828-1176, S863G;R864V;Q867K)
# Outline: as §1
# PUM1 PUF domain R1-NKK = PUM1 PUF domain R1-NKK (Homo sapiens, UniProt Q14671 828-1176, S863N;R864K;Q867K)
# Outline: as §1
# PUM1 PUF domain R5-QCC = PUM1 PUF domain R5-QCC (Homo sapiens, UniProt Q14671 828-1176, C1007Q;R1008C;Q1011C)
# Outline: as §1
sequence,measurement,setting,value
GGCUAGAACUAGUGGAUCCCCCGGCGCCCGGCGGCUCGAGCCCGGGUAAGUGUAAAUAGUCUGCAUGCCGCCGGGCGCCAUGCCUGCAGGUCGACUCUAGAAAACAUG,binding signal,PUM1 PUF domain R5-EHR,3.38 log2 enrichment (interaction score)
same,binding signal,PUM1 PUF domain R4-ALS,4.11 log2 enrichment (interaction score)
same,binding signal,PUM1 PUF domain R3-CPT,2.54 log2 enrichment (interaction score)
same,binding signal,PUM1 PUF domain R6-SWR,8.07 log2 enrichment (interaction score)
same,binding signal,PUM1 PUF domain R1-KKV,2.4 log2 enrichment (interaction score)
same,binding signal,PUM1 PUF domain R5-VHM,2.73 log2 enrichment (interaction score)
same,binding signal,PUM1 PUF domain R5-WHA,1.08 log2 enrichment (interaction score)
GGCUAGAACUAGUGGAUCCCCCGGCGCCCGGCGGCUCGAGCCCGGGUAAGUGUAAGUAGUCUGCAUGCCGCCGGGCGCCAUGCCUGCAGGUCGACUCUAGAAAACAUG,binding signal,PUM1 PUF domain R3-LRT,4.37 log2 enrichment (interaction score)
same,binding signal,PUM1 PUF domain R3-YRC,4.22 log2 enrichment (interaction score)
GGCUAGAACUAGUGGAUCCCCCGGCGCCCGGCGGCUCGAGCCCGGGUAAGUGUAAUUAGUCUGCAUGCCGCCGGGCGCCAUGCCUGCAGGUCGACUCUAGAAAACAUG,binding signal,PUM1 PUF domain R3-LRT,1.36 log2 enrichment (interaction score)
same,binding signal,PUM1 PUF domain R3-GFP,4.82 log2 enrichment (interaction score)
same,binding signal,PUM1 PUF domain R3-CPT,1.02 log2 enrichment (interaction score)
GGCUAGAACUAGUGGAUCCCCCGGCGCCCGGCGGCUCGAGCCCGGGUAAGCGUAAAUAGUCUGCAUGCCGCCGGGCGCCAUGCCUGCAGGUCGACUCUAGAAAACAUG,binding signal,PUM1 PUF domain R8-RYA,6.7 log2 enrichment (interaction score)
GGCUAGAACUAGUGGAUCCCCCGGCGCCCGGCGGCUCGAGCCCGGGUAAGUUUAAAUAGUCUGCAUGCCGCCGGGCGCCAUGCCUGCAGGUCGACUCUAGAAAACAUG,binding signal,PUM1 PUF domain R7-LHG,4.5 log2 enrichment (interaction score)
GGCUAGAACUAGUGGAUCCCCCGGCGCCCGGCGGCUCGAGCCCGGGUAAGUCUAAAUAGUCUGCAUGCCGCCGGGCGCCAUGCCUGCAGGUCGACUCUAGAAAACAUG,binding signal,PUM1 PUF domain R7-LHG,3.19 log2 enrichment (interaction score)
GGCUAGAACUAGUGGAUCCCCCGGCGCCCGGCGGCUCGAGCCCGGGUAAGUGCAAAUAGUCUGCAUGCCGCCGGGCGCCAUGCCUGCAGGUCGACUCUAGAAAACAUG,binding signal,PUM1 PUF domain R6-SWR,7.3 log2 enrichment (interaction score)
GGCUAGAACUAGUGGAUCCCCCGGCGCCCGGCGGCUCGAGCCCGGGUAAGUGUAUAUAGUCUGCAUGCCGCCGGGCGCCAUGCCUGCAGGUCGACUCUAGAAAACAUG,binding signal,PUM1 PUF domain R4-ANY,3.22 log2 enrichment (interaction score)
same,binding signal,PUM1 PUF domain R4-CPT,3.09 log2 enrichment (interaction score)
GGCUAGAACUAGUGGAUCCCCCGGCGCCCGGCGGCUCGAGCCCGGGUAAGUGUACAUAGUCUGCAUGCCGCCGGGCGCCAUGCCUGCAGGUCGACUCUAGAAAACAUG,binding signal,PUM1 PUF domain R4-CPT,1.75 log2 enrichment (interaction score)
GGCUAGAACUAGUGGAUCCCCCGGCGCCCGGCGGCUCGAGCCCGGGUAAGUGUAAAUCGUCUGCAUGCCGCCGGGCGCCAUGCCUGCAGGUCGACUCUAGAAAACAUG,binding signal,PUM1 PUF domain R1-GVK,3.43 log2 enrichment (interaction score)
same,binding signal,PUM1 PUF domain R1-NKK,4.39 log2 enrichment (interaction score)
GGCUAGAACUAGUGGAUCCCCCGGCGCCCGGCGGCUCGAGCCCGGGUAAGUGUAAAUUGUCUGCAUGCCGCCGGGCGCCAUGCCUGCAGGUCGACUCUAGAAAACAUG,binding signal,PUM1 PUF domain R1-GVK,2 log2 enrichment (interaction score)
GGCUAGAACUAGUGGAUCCCCCGGCGCCCGGCGGCUCGAGCCCGGGUAAGUGUCAAUAGUCUGCAUGCCGCCGGGCGCCAUGCCUGCAGGUCGACUCUAGAAAACAUG,binding signal,PUM1 PUF domain R5-WHA,3.04 log2 enrichment (interaction score)
GGCUAGAACUAGUGGAUCCCCCGGCGCCCGGCGGCUCGAGCCCGGGUAAGUGUAAAUGGUCUGCAUGCCGCCGGGCGCCAUGCCUGCAGGUCGACUCUAGAAAACAUG,binding signal,PUM1 PUF domain R1-NKK,3.03 log2 enrichment (interaction score)
GGCUAGAACUAGUGGAUCCCCCGGCGCCCGGCGGCUCGAGCCCGGGUAAGUGUGAAUAGUCUGCAUGCCGCCGGGCGCCAUGCCUGCAGGUCGACUCUAGAAAACAUG,binding signal,PUM1 PUF domain R5-QCC,3.84 log2 enrichment (interaction score)
